Source: PubChem
CYP2C9 inh: inhibitors of human CYP2C9 | inhibition, % at 5 µM | actives 20% (n = 96,000) | CYP2C9 Supersomes, luciferin-H conversion, luminescence | P11712;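 active means blocking of liver enzyme CYP2C9 beyond about 50% at 5 µM, limit read from the data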
CYP2C19 activ: activators of human cytochrome P450 2C19. recombinant CYP2C19, luciferin-H EGE luminescence; stronger effect = higher value; 0 = fully inhibited enzyme, 1 = untreated enzyme. activation factor at 5 µM. 96,000 tested, under 10 active. AID 1025;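 active means activation factor of at least 2 at 5 µM in the primary screen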
CYP2C9 act: increases human cytochrome P450 2C9 activity. P11712. recombinant CYP2C9, luciferin-H conversion, luminescence; stronger effect = higher value; factor 1 = untreated enzyme, 0 = blocked. activation factor at 5 µM. actives 1.4% (n = 96,000). AID 1024;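 active means activation factor of 2 or more for CYP2C9 at a 5 µM dose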
D1 allo mod: allosteric modulators of human D1 dopamine receptor | AID 641 | actives 5.9% (n = 58,000) | B-score at 10 µM | P21728 | HEK293 D1, CRE-luciferase, dopamine EC30 potentiation; actives deviate in either direction;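 active means luminescence count or its row- and column-corrected plate score outside the 99.7% band of the plate's sample wells, on either side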
Target sequence (P21728 whole entry, looked up): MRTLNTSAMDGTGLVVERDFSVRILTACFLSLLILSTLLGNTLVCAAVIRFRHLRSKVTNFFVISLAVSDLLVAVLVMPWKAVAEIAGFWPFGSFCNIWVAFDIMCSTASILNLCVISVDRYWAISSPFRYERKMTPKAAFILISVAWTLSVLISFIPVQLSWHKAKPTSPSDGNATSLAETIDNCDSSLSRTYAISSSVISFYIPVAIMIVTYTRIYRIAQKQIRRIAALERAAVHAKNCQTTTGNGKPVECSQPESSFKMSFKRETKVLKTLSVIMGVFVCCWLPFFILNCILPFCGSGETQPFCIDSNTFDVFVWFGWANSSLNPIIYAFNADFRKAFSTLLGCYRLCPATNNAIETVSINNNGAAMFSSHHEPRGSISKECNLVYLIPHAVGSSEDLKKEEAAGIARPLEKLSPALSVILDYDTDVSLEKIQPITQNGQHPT
CYP2C19 inh: blocks human cytochrome P450 2C19; P33261; CYP2C19 Supersomes, luciferin-H EGE luminescence, 30 min; inhibition, % at 5 µM; actives 21% (n = 96,000);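 active means CYP2C19 inhibition above a set limit at 5 µM in the primary screen, cut at about 50% in these data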
hDAT+cocaine: modulates human dopamine transporter uptake under cocaine. Q01959. LLC-PK1 hDAT cells, [14C]-dopamine uptake with cocaine IC80; actives deviate in either direction. B-score at 10 µM. actives 1.3% (n = 110,000). AID 449768;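 active means Z score or B-score, a plate-position-corrected score, falls beyond the plate's 99.7% confidence bounds, in either direction; inactive means both scores lie inside the 99.7% bounds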
Each line names hits and unclear results; the compound was inactive in the other large screens. Compounds with a hit are over-represented: about 28% of the library has one in this group of screens.

CC1=C(C(=O)N2CCOCC2)C(c2ccsc2)C2=C(CCCC2=O)N1 (stereo not given)	none
CCn1c(SC)nnc1-c1sc2cc(Cl)ccc2c1Cl	none
CCOc1ccc(OCC)c(NC(=O)CCn2c(=O)oc3ccccc32)c1	none
O=c1c2[nH]c3ccccc3c2ncn1CCN1CCCCC1	none
CCOC(=O)c1c(C)nc(C)c(C(=O)OCC)c1-c1ccccc1	none (no result: CYP2C9 inh, CYP2C19 activ, CYP2C9 act, D1 allo mod, CYP2C19 inh)
O=C(NC1(C(F)(F)F)NC(=O)N(Cc2cccnc2)C1=O)c1ccncc1 (stereo not given)	CYP2C9 inh 60.3
CC1CCCN(c2c([N+](=O)[O-])c(=O)oc3ccccc23)C1 (stereo not given)	CYP2C19 inh 94.3, hDAT+cocaine -2.72 (no result: D1 allo mod)
CC1SC(=NC(=O)C(C)N2C(=O)c3ccccc3C2=O)NC1=O (stereo not given)	none (no result: CYP2C9 inh, CYP2C19 activ, CYP2C9 act, D1 allo mod, CYP2C19 inh)
CCN(CC)CCNC(=O)c1ccc(Cl)c(S(=O)(=O)N2CCCCCC2)c1	CYP2C9 inh 72 (no result: D1 allo mod)
CCCC(=O)Nc1ccc(-c2nc3cc(C)ccc3o2)cc1	D1 allo mod -5.1
CC(O)CNc1nc2c(c(=O)n(C)c(=O)n2C)n1Cc1cccc(Br)c1 (stereo not given)	CYP2C9 inh 60
O=C(CN1C(=O)c2cccc3cccc1c23)Nc1cccnc1	none (no result: CYP2C9 inh, CYP2C19 activ, CYP2C9 act, CYP2C19 inh)
CCOC(=O)c1c(NC(=O)C2c3ccccc3Oc3ccccc32)sc(C(C)=O)c1C	CYP2C9 inh 94.4 (no result: D1 allo mod)
CCOC(=O)C1=C(C)N(CCCC(=O)O)C(=O)NC1C(CC)CC (stereo not given)	none (no result: CYP2C9 inh, CYP2C19 activ, CYP2C9 act, D1 allo mod, CYP2C19 inh)
CCOc1cc(C)c(Cl)cc1S(=O)(=O)NCC1CCCO1 (stereo not given)	CYP2C19 inh 90
CCN(CC#CCC1(O)c2ccccc2-c2ccccc21)C(C)C	none (no result: D1 allo mod)
CCc1ccccc1N1C(=O)C2CC(C)=C(C)CC2C1=O (stereo not given)	CYP2C9 inh 51
CCOC(=O)C1=C(C)Nc2ncnn2C1c1ccccc1F (stereo not given)	none
O=C(CCN1C(=O)c2ccccc2C1=O)NC1=NCCS1	none
CCn1c2ccccc2c2cc(NC(=O)CSc3nnc(-c4ccccc4OC)n3N)ccc21	CYP2C9 inh 58, CYP2C19 inh 94, hDAT+cocaine 2.8
Cc1ccc(-c2csc(N/N=C/C=C/c3ccccc3)n2)cc1	none (no result: D1 allo mod)
CC(O)[C@H]1CNC(=O)C(=O)N1CCc1cc(C(F)(F)F)cc(C(F)(F)F)c1 (stereo not given in full)	none (no result: CYP2C9 inh, CYP2C19 activ, CYP2C9 act, D1 allo mod, CYP2C19 inh)
CC1(C)SCC2C(=O)N3C(CSC3(C)C)C(=O)N21 (stereo not given)	none
COc1ccc(C(=O)COC(=O)CCn2nnc(-c3cccs3)n2)cc1	none
COc1ccc(Nc2ccc3nnc(-c4ccc(Br)cc4)n3n2)cc1	none (no result: D1 allo mod)
CN1C(=O)NC(NC(=O)c2ccncc2)(C(F)(F)F)C1=O (stereo not given)	none
NC(=O)C1(N2CCCCC2)CCN(CC(=O)Nc2ccccc2-c2ccccc2)CC1	none
Nc1nonc1C(=Nc1ccccc1)NO	none
COc1cccc(NC(=O)N(Cc2cc3cc(C)cc(C)c3[nH]c2=O)CC2COCCO2)c1 (stereo not given)	CYP2C9 inh 56.7
CCOC(=O)c1c(C)oc2c1c(C(c1cccnc1)N1CCOCC1)c(O)c1ccccc12 (stereo not given)	CYP2C9 inh 64.4 (no result: D1 allo mod)
C1=C(CCNCC2CC2)CCCC1	CYP2C19 inh 54 (no result: D1 allo mod)
COc1cc(CNCc2cccs2)ccc1OCc1cccs1	CYP2C19 inh 50 (no result: D1 allo mod)
COc1ccc(N2C(=O)NC(NC(=O)c3ccncc3)(C(F)(F)F)C2=O)cc1 (stereo not given)	CYP2C9 inh 55.1 (no result: D1 allo mod)
CSc1nc(C)cc(C)c1S(=O)(=O)c1ccccc1C	CYP2C9 act 2.9 (no result: D1 allo mod)
CCCc1cc(=O)oc2cc3oc(C)c(C)c3cc12	CYP2C19 inh 72 (no result: hDAT+cocaine)
O=C(N/N=C\c1ccc(COc2ccc([N+](=O)[O-])cc2)o1)c1cccc(Cl)c1	CYP2C9 inh 60.2 (no result: D1 allo mod)
COc1ccc(OC(C)C(=O)NCc2cccnc2)cc1 (stereo not given)	none
O=C(Nc1nnc(-c2ccccc2)o1)Nc1ccccc1Cl	CYP2C19 inh 56.5 (no result: hDAT+cocaine)
CCOC(=O)C(NC(=O)c1ccccc1)(Nc1cc(C)on1)C(F)(F)F (stereo not given)	CYP2C19 inh 62.2
O=C(Cc1ccc(Cl)cc1)Nc1nc2ccccc2[nH]1	none (no result: D1 allo mod)
